# Assay results taken from PubChem BioAssay AID720690 (Broad Institute, 2013).
# Potency and affinity values are given separately. Calls of active or inactive are those of the source.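 How the source made its calls: active means every repeat run showing a signal drop whose fitted half-maximal concentration is at most twice the top tested concentration; inconclusive means repeat runs disagree, or flat partial drop, or poor fit; inactive means the rest.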
# Test: general mammalian cell viability loss – activator set, cherry-pick, cytotoxicity control for miR-122 modulator project, dose response (AID 720690)
# Details: HEK293T viability, CellTiter-Glo luminescence, 48 h; series mostly up to 26 µM
row,SMILES,outcome
1,COc1cccc(OCc2cc(/C=N/Nc3ccc(C(=O)O)cc3)ccc2OC)c1,inactive
2,CO[C@@H]1CN(C)C(=O)c2ccc(NC(=O)c3nc4ccccc4s3)cc2OC[C@H](C)N(Cc2cccnc2)C[C@H]1C,inactive
3,CO[C@@H]1CN(C)C(=O)c2ccc(NC(C)=O)cc2OC[C@@H](C)N(C(=O)c2ccccc2F)C[C@H]1C,inactive
